Measurements: PubChem BioAssay AID1566 (Sanford-Burnham Center for Chemical Genomics, 2009)
Among all 290,000 compounds or so, about 1,800 (0.62%) were called active. The sample holds actives, similar compounds and a random draw of the others, so the mix is not that of the screen. A number with no mark means an inactive call. Cut-off read from the data, not from the text of the source: active = inhibition above about 50%; inactive = the rest.

test: NOD2 signaling inhibitors, cell-based, luminescence, uHTS, HEK293 (AID 1566); settings: HEK293 NOD2/NF-kB luciferase reporter, at 4 µM, active compounds read high

Row | Structure (SMILES) | inhibition
1 | NC(=O)C1CCN(C(=O)C2CCC(=O)N(C3CCCCCC3)C2)CC1 (configuration not stated) | -3.9%
2 | COc1ccc(OC)c(S(=O)(=O)N(C)CC(=O)Nc2ccc3c(c2)OCO3)c1 | 4.6%
3 | CN=c1scc(-c2cccs2)n1/N=C/c1ccc(O)c(O)c1O | -25.9%
4 | Cc1ccc2nc(NC(=O)CSCc3ccccc3)sc2c1 | -2.4%
5 | COc1ccccc1CNC(=O)c1cn(C)c2ccc(S(=O)(=O)N3CCCCC3)cc2c1=O | -7.1%
6 | COc1ccccc1N1CCN(C(=O)c2sc3nc(C)nc(N4CCN(c5ccccn5)CC4)c3c2C)CC1 | 16%
7 | CCc1ccc(NC(=O)CN(C)S(=O)(=O)c2ccc3[nH]c(=O)oc3c2)cc1 | 9.7%
8 | COc1cccc(-c2nc(-c3ccccn3)no2)c1 | -16.1%
9 | Cc1ccc(S(=O)(=O)Nc2ccccc2-c2ccccc2)cc1 | -12.5%
10 | c1ccc2c(c1)SCc1nnc(-c3ccncc3)n1-2 | 5.9%
11 | Cc1ccccc1NC(=O)c1sc2nc(N3CCOCC3)c3c(c2c1N)CCCC3 | 23.1%
12 | O=C1c2cc(F)ccc2-n2c1nc1ccccc1c2=O | 63.4% (active)
13 | Cc1ccc(Sc2ccc(NC(=O)CCl)cc2)cc1C | 0.9%
14 | Cc1ccc(NC(=O)C2CCN(S(=O)(=O)c3ccc4c(c3)NC(=O)C(C)S4)CC2)cc1C (configuration not stated) | 16.5%
15 | O=C(Nc1ccc2c(c1)OCO2)c1cc(C2CC2)on1 | -108%
16 | COc1ccc(-c2nn(C)c(=O)c3ccccc23)cc1NC(=O)COc1ccc(C)cc1 | 53.6% (active)
17 | Cc1csc(NC(=O)c2c(O)c3c(n(CC(C)C)c2=O)CCCC3)n1 | 23.7%
18 | O=C1c2ccccc2C(=O)c2c1oc(C(F)(F)F)c2C(=O)c1ccccc1 | 77.4% (active)
19 | COc1ccc(C)cc1Nc1n[n+](-c2ccccc2)c(-c2ccc(N(C)C)cc2)s1 | 8.3%
20 | O=C(O)CCC(=O)N1N=C(c2ccco2)CC1c1cccs1 (configuration not stated) | 12.1%
21 | CC(=O)c1ccc(S(=O)(=O)N(C)C(C)CCc2ccco2)cc1 (configuration not stated) | 54.3% (active)
22 | COc1ccc(-c2csc(NC(=O)Cc3cc(OC)c(OC)c(OC)c3)n2)cc1OC | 22.7%
23 | O=[N+]([O-])c1ccc(C2OCCO2)cc1CS(=O)(=O)c1ccccc1 | -3.4%
24 | O=C(OCCCN1CCOCC1)c1ccc(O)c(O)c1 | 11.1%
25 | COc1nc(OC)nc(Oc2ccc(Cl)cc2[N+](=O)[O-])n1 | 10.1%

Row | Structure (SMILES) | inhibition
26 | O=C(CNc1ccccc1)N/N=C/c1c(O)ccc2ccccc12 | 19.3%
27 | Cc1cc(NC(=O)CSc2nnc(CNC(=O)c3c(F)cccc3F)o2)no1 | -3.4%
28 | CC(=O)Nc1ccc(NC(=O)C2CCC(CNS(=O)(=O)c3cccc4nsnc34)CC2)cc1 (configuration not stated) | -8.1%
29 | Cc1cccc(Nc2ncnc(N)c2[N+](=O)[O-])n1 | 32%
30 | CNc1nnc(-c2cc3ccccc3oc2=O)s1 | -76.8%
31 | COC(=O)C1=C(C(=O)OC)[C@@H]2N(C)c3ccc(OC)cc3[C@@]23C[C@@H](C(=O)OC)N(C(=O)C2CCC2)C3=N1 | -5.5%
32 | CN(C(=O)Cn1nnc2ccccc2c1=O)C1CCCCC1 | 6.8%
33 | Cn1c(=O)c2c(nc(SCC(=O)O)n2Cc2cc3c(cc2Cl)OCO3)n(C)c1=O | 3%
34 | Cc1ccc(C(=O)Nc2cc3ccccc3oc2=O)cc1 | 69.7% (active)
35 | Cc1cc(=O)oc2c(C)c(OC(C)C(=O)Nc3ccc(N4CCC(C)CC4)cc3)ccc12 (configuration not stated) | 3.4%
36 | CCCc1cc(=O)oc2c3c(c(Cl)cc12)OCN(CCCO)C3 | -64.8%
37 | CCN(CC)c1ccc(/C=N/Nc2nc3ccccc3[nH]2)c(O)c1 | -63.5%
38 | O=C(CCCCCn1c(=S)[nH]c2ccc(N3CCOCC3)cc2c1=O)NCc1ccccc1 | 29.5%
39 | CCCN(CCC)c1ncnc2c1cnn2-c1ccc(OC)cc1 | -123%
40 | CCOc1ccccc1C(=O)NC(C(=O)NCc1ccccc1OC)C(C)C (configuration not stated) | 2.5%
41 | COc1cc(NS(=O)(=O)c2ccc(N/C=C(\C=O)c3nc4ccccc4o3)cc2)nc(OC)n1 | 11%
42 | O=[N+]([O-])c1ccc(Nc2ccccc2O)c2nonc12 | 16%
43 | COCc1cc(C)nc(SCC(=O)Nc2cc(C(F)(F)F)ccc2N2CCOCC2)c1C#N | 58.6% (active)
44 | CCC(=O)c1ccccc1OCCN1CCN(Cc2ccccc2)CC1 | 2.5%
45 | OCCC1CN(Cc2cccn2-c2ccccn2)CCN1C1CCCCC1 (configuration not stated) | -19.4%
46 | COC(=O)c1ccc(C(=O)NC(=S)Nc2nc3c(s2)CCCC3)cc1 | 5.1%
47 | Cn1nc(C(=O)N2CCC(C(N)=O)CC2)c2c1-c1ccccc1SC2 | 12.9%
48 | COc1ccc(CC(=O)Nc2ccc3c(c2)CCC3)cc1 | 13.2%
49 | Cc1cccc(C(=O)NC(=S)Nc2ccc(N3CCOCC3)cc2)c1 | 7.7%
50 | O=C(NCCn1cccn1)c1ccc(OC2CCN(C(=O)C3CC3)CC2)cc1 | -27.2%

Row | Structure (SMILES) | inhibition
51 | COc1ccc(CC(=O)Nc2ccc(OC)nc2)cc1 | 6.1%
52 | COc1ccc(-n2c(=S)[nH]c3cc(C(=O)Nc4cccc(C)c4)ccc3c2=O)cc1 | -42%
53 | CC(C(=O)NC1CCCCCC1)n1cc([N+](=O)[O-])cn1 (configuration not stated) | 3.3%
54 | COc1ccc(Br)cc1/C=N/NC(=O)c1ccc(COc2ccc3c(c2)CCC3)o1 | -48.8%
55 | Cc1oc(-c2ccccc2Cl)nc1CSc1nc2c(c(=O)[nH]1)CCC2 | -2%
56 | CCOC(=O)c1sc2nc(C)nc(NCc3ccc(F)cc3)c2c1C | 45.8%
57 | COc1ccc(NC(=O)c2cccc(N3C(=O)C4C5C=CC(C6CC56)C4C3=O)c2)cc1 (configuration not stated) | 9.4%
58 | O=C(O)c1cccc(Cn2c(Cl)c(/C=N/Nc3ccccc3)sc2=O)c1 | 14.5%
59 | Cc1cc(C2=NNC(=NC3CC3)SC2)c(C)n1-c1ccccc1F | 88.9% (active)
60 | COc1cccc(C(=O)NNC(=O)C(=O)Nc2ccc(C)c(Cl)c2)c1 | 78.2% (active)
61 | Cc1cc(N2CCN(c3nc(-c4ccccc4)cs3)CC2)c2ccccc2n1 | 26.2%
62 | Cc1ccccc1C(=O)Oc1cc(N)n(S(=O)(=O)c2ccccc2)n1 | 5.8%
63 | COc1cccc(NC(=O)NC2CCCCC2C)c1 (configuration not stated) | 0.4%
64 | Cn1[nH]c(=O)c(Cl)c(Cl)c1=O | 10.7%
65 | C/C(CC(=O)NCc1ccc(Cl)cc1)=N\NC(=O)c1ccccc1F | 4.7%
66 | CCOc1ccccc1N1CCN(C(=O)c2c(Cl)cnn2C)CC1 | 9.1%
67 | O=C(OCCN=C1NS(=O)(=O)c2ccccc21)c1ccncc1 | -0.9%
68 | Cc1ccc(C)c(-n2c(-c3ccc4c(c3)OCO4)n[nH]c2=S)c1 | 13.9%
69 | CCc1ccc(C(O)(C(C)C)C(CN2CCOCC2)c2ccccc2)cc1 (configuration not stated) | 0.6%
70 | CC(C)(C)CC(=O)Nc1ccccc1N1CCN(c2ccccc2)CC1 | -19.6%
71 | CCN(CC)C(=O)c1ccc2c(=O)n(Cc3cccc(Br)c3)c(=S)[nH]c2c1 | 58.7% (active)
72 | Cc1ccc(-c2cn3cc(C)ccc3n2)cc1 | 71.8% (active)
73 | Cc1cc(Cl)ccc1OCC(=O)Nc1ccncc1 | 39.3%
74 | COc1ccc(-n2c(-c3ccc(C)cc3)n[nH]c2=S)cc1 | -6.4%
75 | Cc1cccc(Cn2c(O)c(N=NC(=S)Nc3ccccc3F)c3ccccc32)c1 | 18.9%

Row | Structure (SMILES) | inhibition
76 | CCCCN(Cc1ccco1)C(=O)c1cc2c(=O)[nH]c3ccc(C)cc3c2s1 | 34.9%
77 | COc1ccc(N(CC(=O)NCCC2=CCCCC2)S(=O)(=O)c2ccccc2)c(OC)c1 | 1.9%
78 | Cc1c(C(=O)N2CCN(c3ccccc3)CC2)sc2ncnc(N3CCN(c4ccccn4)CC3)c12 | 39.4%
79 | Cc1nc2sc(C(c3ccc(Cl)cc3)N3CCN(C(=O)c4ccco4)CC3)c(O)n2n1 (configuration not stated) | 1.9%
80 | C=CCNS(=O)(=O)CC12CCC(CC1=O)C2(C)C (configuration not stated) | 5.2%
81 | COCCn1c(C)cc(C(=O)COc2cccnc2[N+](=O)[O-])c1C | 4.6%
82 | Cc1ccc(-c2nc(-c3ccccn3)no2)cc1Cl | 47.8%
83 | COc1ccc(-c2csc(/C(C#N)=C\c3ccc(O)c([N+](=O)[O-])c3)n2)cc1OC | -7.4%
84 | Cc1ccc(NC(=O)c2cc(C)n(-c3cccc(C)c3)c2C)cc1 | -26.4%
85 | O=C(CCC(=O)Nc1ccc(Cl)cc1Cl)N/N=C/c1ccc([N+](=O)[O-])o1 | 33.1%
86 | C=CCNC(=S)NNC(=O)COc1ccc2cc(Br)ccc2c1 | -39.9%
87 | Clc1cccc(-c2ccnc3nc(-n4cccc4)nn23)c1 | 5.6%
88 | COc1ccc(CCN=C(N)Nc2nc(C)cc(C)n2)cc1 | 8.4%
89 | O=C(CCc1ccccc1Cl)Nc1cccc(S(=O)(=O)N2CCCC2)c1 | 4%
90 | O=C(Nc1ccccc1)c1cccc(N2C(=O)C3C4C=CC(C5CC45)C3C2=O)c1 (configuration not stated) | 31.7%
91 | Cc1oc(-c2ccc(Cl)cc2)nc1CS(=O)CC(=O)NCCCN1CCOCC1 (configuration not stated) | 16.6%
92 | Nc1ccc(Oc2cc(N)cc(Oc3ccccc3)c2)cc1 | -93.4%
93 | COC(=O)C1CC(Cl)CN1c1ncc(C(F)(F)F)cc1Cl (configuration not stated) | 17.1%
94 | Clc1ccc(/C=C/c2nc(Cl)c(-c3ccc(Cl)cc3)c(Cl)n2)cc1 | 15.1%
95 | COc1ccc(-c2cn3c(C)c(C(=O)N4CCN(c5ccccc5F)CC4)sc3n2)cc1 | 25.5%
96 | O=C(NC1CCCCC1)C(c1ccc(O)cc1)N(C(=O)c1cnccn1)c1cccc(F)c1 (configuration not stated) | 3.4%
97 | CC(Oc1ccccc1)C(=O)NC1=NCCS1 (configuration not stated) | -34.9%
